# Test results as given in publication PMC5540273 (PLoS ONE, 2017).
# Key:
# Conditions in all cases: concentration: 1 μM, replicates: in singlicate; n = 1
# MTOR = system: MTOR
# MUSK = system: MUSK
# MYLK2 = system: MYLK2
# MYLK4 = system: MYLK4
# MYLK = system: MYLK
# MYO3A = system: MYO3A
# MYO3B = system: MYO3B
# NDR1 = system: T1, NDR1
# T1 construct: gene STK38
# NDR2 = system: NDR2
# NEK10 = system: NEK10
# 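Also: KINOMEscan kinase panel screen.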
Structure (SMILES),%Inh (MTOR) [%],%Inh (MUSK) [%],%Inh (MYLK2) [%],%Inh (MYLK4) [%],%Inh (MYLK) [%],%Inh (MYO3A) [%],%Inh (MYO3B) [%],%Inh (NDR1) [%],%Inh (NDR2) [%],%Inh (NEK10) [%]
CS(=O)(=O)c1cccc(CNc2nc(Nc3ccc4c(c3)CCC(=O)N4)ncc2C(F)(F)F)c1,62,12,16,0,7,0,0,58,0,0
Cl.Cl.NC(CNC(=O)c1cc(Br)c(-c2ccnc3[nH]ccc23)s1)c1ccccc1 (centres unmarked) [GSK1322949],26,22,27,97.2,62,34,0,96.4,95.5,1
c1ccc(Oc2ccc(Nc3ccnc4cc(-c5ccc(CN6CCCCC6)o5)ccc34)cc2)nc1 [GW567143],2,24,0,0,0,0,14,0,0,1
CCn1c(-c2nonc2N)nc2c(-c3ccccc3)ncc(OCCCN)c21.O=C(O)C(F)(F)F.O=C(O)C(F)(F)F [GSK260205],20,0,0,0,33,27,0,23,0,9
Cn1cc(-c2cnc(N)c3c(-c4ccc5c(c4)CCN5C(=O)Cc4ccccc4)csc23)cn1 [GSK2593074],0,24,55,0,4,0,45,10,2,22
CN(c1ccc(NC(=O)N2CCN(CCCN3CCOCC3)CC2)cc1)c1ccnc(Nc2ccc(CS(C)(=O)=O)cc2)n1.Cl [GW830899],0,12,9,1,0,0,0,3,0,0
Cc1ccccc1CC(=O)N1CCc2cc(-c3cn(C)c4ncnc(N)c34)ccc21 [GSK2603346],30,5,85,0,9,100,0,0,0,0
COc1ccc(NC(=O)c2ccoc2)cc1-c1ccc(C(=O)NCC2CC2)cc1 [GW810437],36,0,0,0,0,7,21,32,16,16
